Results filed as inconclusive are left out. Where a call stands in place of a potency, no number is given. Values without a mark were called inactive. Calls of active or inactive are those of the source. Unless noted, calls follow the shape of the dose curve; as a rule, active = well fitted curve in the direction sought with a large enough effect in the repeat runs; inconclusive = weak or mixed curves; inactive = no such curve, though single readings can be large; an effect the other way counts as inactive or inconclusive.
Experiments:
[1] = qHTS assay to identify aromatase inhibitors - cell viability counter screen (AID 743084);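 also: cells stimulated with testosterone during compound exposure; nearly all actives have a fitted effect of over 55% in size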; also: potency is read from the fitted curve at half-maximal effect
[2] = qHTS assay to identify small molecule that activate the aryl hydrocarbon receptor (AhR) signaling pathway - cell viability counter screen (AID 743086); also: nearly all actives have a fitted effect of over 45% in size; also: potency is read from the fitted curve at half-maximal effect
Procedure, shortened: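 Cytotoxicity counter screen: CellTiter-Fluor signal (30 min, 37 C) in 4000 HepG2 cells/well carrying the DRE-luciferase reporter, following 24 h compound exposure at 37 C.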

[3] = molecular target: Peroxisome proliferator-activated receptor gamma (Homo sapiens) (UniProt P37231); test: qHTS assay to identify small molecule agonists of the peroxisome proliferator-activated receptor gamma (PPARg) signaling pathway (AID 743094; active = well fitted activation curve with a large enough effect in the signal ratio in the repeat runs, not every such curve was filed as active; the % refers to the signal ratio)
Peroxisome proliferator-activated receptor gamma (Homo sapiens), sequence (P37231 whole entry, looked up): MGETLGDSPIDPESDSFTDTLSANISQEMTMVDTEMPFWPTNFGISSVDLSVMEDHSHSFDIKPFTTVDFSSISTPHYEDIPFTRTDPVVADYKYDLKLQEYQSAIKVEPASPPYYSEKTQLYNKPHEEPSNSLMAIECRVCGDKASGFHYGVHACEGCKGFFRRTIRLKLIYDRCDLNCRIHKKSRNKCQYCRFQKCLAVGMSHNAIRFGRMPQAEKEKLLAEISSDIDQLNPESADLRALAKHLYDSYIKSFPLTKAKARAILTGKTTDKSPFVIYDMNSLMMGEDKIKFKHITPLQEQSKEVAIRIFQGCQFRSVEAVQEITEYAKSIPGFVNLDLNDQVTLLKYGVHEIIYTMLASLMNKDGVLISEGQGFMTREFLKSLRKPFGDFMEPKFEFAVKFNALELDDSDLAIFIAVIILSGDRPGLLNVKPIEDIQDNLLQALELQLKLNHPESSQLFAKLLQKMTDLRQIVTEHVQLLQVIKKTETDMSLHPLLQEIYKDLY
Procedure, shortened: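 Beta-lactamase FRET fluorescence was the read-out after a 1 h room-temperature substrate step, following 17 h compound treatment at 37C of HEK293H cells expressing a UAS-driven bla reporter responsive to PPARg.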

[4] = qHTS assay to identify small molecule phospholipidosis (PLD) inducers (AID 1259344; active = well fitted curve in the direction sought with a large enough effect; an effect the other way counts as inactive or inconclusive; also: potency is read from the fitted curve at half-maximal effect)
Procedure, shortened: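 Phospholipidosis is scored by imaging LipidTOX-stained pits in HepG2 cells exposed to compound for 24 h at 37 C; pit counts and integrated intensities per well and per cell serve as outputs.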

[5] = molecular target: Nuclear receptor subfamily 1 group I member 2 (Rattus norvegicus) (UniProt Q9R1A7); test: Rat pregnane X receptor (rPXR) activation by small molecules, qHTS assay (AID 1346983); settings: rPXR luciferase reporter cells, One-Glo luminescence, 24 h; max activation: stronger effect = higher value; also: nearly all actives have a fitted effect of over 20% in size; also: potency is read from the fitted curve at half-maximal effect
Nuclear receptor subfamily 1 group I member 2 (Rattus norvegicus), sequence (Q9R1A7 whole entry, looked up): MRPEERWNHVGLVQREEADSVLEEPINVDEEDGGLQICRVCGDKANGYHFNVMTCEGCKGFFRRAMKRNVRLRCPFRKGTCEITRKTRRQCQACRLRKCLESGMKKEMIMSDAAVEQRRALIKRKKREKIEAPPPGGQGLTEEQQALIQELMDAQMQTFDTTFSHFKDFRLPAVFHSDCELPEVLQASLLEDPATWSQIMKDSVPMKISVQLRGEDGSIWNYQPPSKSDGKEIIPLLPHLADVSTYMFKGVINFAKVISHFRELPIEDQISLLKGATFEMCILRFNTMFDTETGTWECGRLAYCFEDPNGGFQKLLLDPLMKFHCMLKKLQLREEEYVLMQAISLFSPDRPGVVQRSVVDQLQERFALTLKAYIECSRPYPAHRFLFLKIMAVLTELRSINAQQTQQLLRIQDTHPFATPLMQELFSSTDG
Procedure, shortened: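 Luminescent readout (One-Glo luciferase, 30 min room temperature) followed 24 hr compound treatment at 37 C of rPXR cells plated 2,000 per well and preincubated 5hr; qHTS format with compounds delivered in DMSO.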

[6] = molecular target: Nuclear receptor subfamily 1 group I member 2 (Homo sapiens) (UniProt O75469); test: CYP3A4 induction through human pregnane X receptor (PXR) by small molecules, qHTS assay (AID 1346984); also: nearly all actives have a fitted effect of over 40% in size; also: potency is read from the fitted curve at half-maximal effect
Procedure, shortened: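 Luminescence readout: luciferase signal after One-Glo (30 min, room temperature), following 3 h at 37C with 3uM final Luciferin-IPA P450 substrate. Cells were DPX-2 (HepG2, PXR/CYP3A4-luc co-transfected) dosed for 24 h.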

[7] = molecular target: Nuclear receptor subfamily 1 group I member 2 (Homo sapiens) (UniProt O75469); test: Human pregnane X receptor (PXR) activation by small molecules, qHTS assay (AID 1346985); also: nearly all actives have a fitted effect of over 40% in size; also: potency is read from the fitted curve at half-maximal effect
Procedure, shortened: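 DPX-2 cells (HepG2 co-transfected with a PXR response element and a CYP3A4-promoter luciferase construct) were seeded at 2,000 per well, rested 5 hr at 37C, then exposed to DMSO-dissolved compounds for 24 hr. Activation was read as luciferase luminescence.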

[8] = molecular target: Aryl hydrocarbon receptor (Homo sapiens) (UniProt P35869); test: qHTS assay to identify small molecule that activate the aryl hydrocarbon receptor (AhR) signaling pathway (AID 743085); also: nearly all actives have a fitted effect of over 15% in size; also: potency is read from the fitted curve at half-maximal effect;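 as to activation: HG2L7.5c1 human HepG2 liver cells with stably integrated DRE-driven firefly reporter; series mostly up to about 70 µM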
Aryl hydrocarbon receptor (Homo sapiens), sequence (P35869 whole entry, looked up): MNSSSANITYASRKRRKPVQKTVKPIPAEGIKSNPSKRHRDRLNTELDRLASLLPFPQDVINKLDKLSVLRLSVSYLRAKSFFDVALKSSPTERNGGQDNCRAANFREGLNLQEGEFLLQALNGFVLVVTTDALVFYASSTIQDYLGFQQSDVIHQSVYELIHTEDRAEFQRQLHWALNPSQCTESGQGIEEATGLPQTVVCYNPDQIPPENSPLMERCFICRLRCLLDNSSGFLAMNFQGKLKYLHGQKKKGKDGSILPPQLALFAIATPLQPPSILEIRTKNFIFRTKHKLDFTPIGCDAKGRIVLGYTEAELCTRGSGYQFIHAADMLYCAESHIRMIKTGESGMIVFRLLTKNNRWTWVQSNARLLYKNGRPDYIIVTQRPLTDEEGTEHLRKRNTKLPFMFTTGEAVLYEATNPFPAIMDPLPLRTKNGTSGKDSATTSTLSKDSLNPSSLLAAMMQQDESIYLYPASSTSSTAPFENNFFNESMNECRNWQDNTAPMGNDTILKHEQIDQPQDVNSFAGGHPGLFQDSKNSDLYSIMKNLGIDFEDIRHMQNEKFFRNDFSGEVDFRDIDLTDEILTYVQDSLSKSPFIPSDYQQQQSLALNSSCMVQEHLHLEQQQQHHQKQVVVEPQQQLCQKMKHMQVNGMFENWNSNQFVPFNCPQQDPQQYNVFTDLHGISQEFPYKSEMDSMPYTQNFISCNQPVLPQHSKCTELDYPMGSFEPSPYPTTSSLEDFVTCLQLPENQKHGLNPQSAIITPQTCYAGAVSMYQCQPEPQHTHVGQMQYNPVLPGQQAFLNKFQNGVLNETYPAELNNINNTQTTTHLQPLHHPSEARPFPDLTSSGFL
Procedure, shortened: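 Cell line HG2L7.5c1 (human hepatoma, 20× DRE-luc). Plated, 5 h 37C, compound/DMSO added, 24 h 37C. CellTiter-Fluor 30 min 37C → fluorescence; then ONE-Glo 30 min RT → luminescence.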

Row | Structure (SMILES) | Potency [1] | Potency [2] | Potency [3] | Potency [4] | max activation [5] [%] | Potency [6] | Potency [7] | Potency [8] | Potency [5]
1 | O=C1c2ccccc2C(=O)C1c1ccc(Cl)cc1 | inactive | inactive | inactive | inactive | -2.83 | inactive | inactive |  | 
2 | C=CC1=C(C)C2=CC3=NC(=C(CC(=O)[O-])C4=NC(=C(C)C4=C([O-])[O-])C=c4[n-]c(c(C)c4CC)=CC1=N2)C(CCC(=O)[O-])C3C.[Cu+2].[Na+].[Na+].[Na+] (stereo not drawn) | 23.7 µM (active) | 23.7 µM (active) | inactive | inactive | -0.69 | inactive | inactive |  | 
3 | O=S(=O)(O)c1cc(O)c2c(N=Nc3ccc(Nc4ccccc4)c4c(S(=O)(=O)O)cccc34)cc(S(=O)(=O)O)cc2c1 | 16.8 µM (active) | 11.9 µM (active) | inactive | inactive | -12 | inactive | inactive |  | 
4 | CC1(C)S[C@@H]2[C@H](NC(=O)C(N)c3ccccc3)C(=O)N2[C@H]1C(=O)OC1OC(=O)c2ccccc21 (stereo partly drawn) | inactive | inactive | inactive | inactive | -3.71 | inactive | inactive |  | 
5 | CCCCC(O)c1ccccc1 (stereo not drawn) | inactive | inactive | inactive | inactive | -0.82 | inactive | inactive |  | 
6 | O=C(OCc1ccccc1)c1cccnc1 | inactive | inactive | inactive | inactive | 6.76 | inactive | inactive |  | 
7 | Cc1cc(C(=O)NNCc2ccccc2)no1 | inactive | inactive | inactive | inactive | -1.39 | inactive | inactive |  | 
8 | CCN(CC)CCOCCOC(=O)C(CC)(CC)c1ccccc1 | inactive | inactive | inactive | 10 µM (active) | 2.25 | 31.6 µM (active) | 15.8 µM (active) |  | 
9 | COc1ccc2cc([C@H](C)CO)ccc2c1 | inactive | inactive | inactive | inactive | -2.68 | inactive | inactive |  | 
10 | c1ccc2cc(C3=NCCN3)ccc2c1 | inactive | inactive | inactive | inactive | -0.34 | inactive | inactive |  | 
11 | CCCC(=O)O[C@]1(C(=O)COC(C)=O)CC[C@H]2[C@@H]3C[C@H](F)C4=CC(=O)C=C[C@]4(C)[C@@]3(F)[C@@H](O)C[C@@]21C |  | inactive |  | inactive |  | inactive | inactive | inactive | 2.51 µM (active)
12 | NC(Cc1ccccc1)C(=O)O (stereo not drawn) | inactive | inactive | inactive | inactive | 14.8 | inactive | inactive |  | 
13 | CC(CCc1ccc(O)cc1)NCC(O)c1ccc(O)cc1 (stereo not drawn) |  | inactive | inactive | inactive | -0.789 | inactive | inactive | inactive | 
14 | CCN(CC)Cc1cc(Nc2ccnc3cc(Cl)ccc23)ccc1O |  | inactive |  | inactive | -2.52 | inactive | inactive | inactive | 
15 | CCCCCCCCCCCCCCCCOCCOCCOCCOCCOCCOCCOCCOCCOCCOCCOCCOCCOCCOCCOCCOCCOCCOCCOCCOCCO |  |  |  | inactive | -15.6 | inactive | inactive | inactive | 
16 | O=C(OC1C[C@@H]2CC3C[C@H](C1)N2CC3=O)c1c[nH]c2ccccc12 (stereo partly drawn) | inactive |  | inactive | inactive | 6.05 | inactive | inactive |  | 
17 | O=[n+]1ccn([O-])c2ccccc21 |  | inactive |  | inactive | -1.36 | inactive | inactive |  | 
18 | O=C(Cc1cccs1)N[C@@H]1C(=O)N2C(C(=O)[O-])=C(C[n+]3ccccc3)CS[C@H]12 | inactive | inactive | inactive | inactive | -1.81 | inactive | inactive |  | 
19 | CC(=O)N[C@@H]1C(O[C@H]2O[C@H](C(=O)O)C(O)[C@H](O)[C@H]2O)[C@H](O)[C@@H](CO)O[C@H]1O[C@@H]1C(C(=O)O)O[C@@H](O[C@H]2[C@H](O)[C@@H](CO)OC(O)[C@@H]2NC(C)=O)[C@H](O)[C@H]1O (stereo partly drawn) | inactive | inactive | inactive | inactive | -1.09 | inactive | inactive |  | 
20 | O=c1oc2cc(O)ccc2s1 | inactive | inactive | inactive | inactive | -17.1 | inactive | inactive |  | 
21 | NC(=O)OC[C@@H]1[C@H](NC(=O)/C(=N\OCC(=O)O)c2csc(N)n2)C(=O)N1S(=O)(=O)O |  | inactive |  | inactive | -2.39 | inactive | inactive |  | 
22 | CN(C)C(=O)CCSC(SCCC(=O)O)c1cccc(/C=C/c2ccc3ccc(Cl)cc3n2)c1 (stereo not drawn) |  |  |  | inactive |  | inactive | 8.91 µM (active) | 1.88 µM (active) | 4.47 µM (active)
23 | C[C@H]1[C@@H](OC(=O)CCC(=O)O)O[C@@H]2OC3(C)CC[C@H]4[C@H](C)CC[C@@H]1[C@@]24OO3 |  |  |  | inactive | -13.4 | inactive | inactive | inactive | 
